# Biological target: AATK
# Assay: pooled miR-30 sensor sort-seq; sequence = guide strand
# Settings: shRNA
# Note: reference of the scale not given here.
row,Sequence,sensor-assay potency score (higher = more potent)
1,TAGTCCTCTCTGTACTTGCAGT,-1.18
2,TTGCGTTCCAGGTCCTCGCAGA,-0.188
3,TAGTTCTCGGTGTCATAGCCAC,-0.895
4,TTCACCGTCAGGTCAGCCGTGA,-0.0686
5,TTGTACTCAAAATTGAGGCCTC,0.126
6,ATAGTCACCAATCTTCACCGTC,0.047
7,TTGATGGCAGACACCTCGCCAC,-0.828
8,TTGCCTTCTGATCTCAGCGGAA,-0.981
9,TTCTGATCTCAGCGGAACCGGG,-1.21

# Biological target: ABCA10
# Assay: as above
# Settings: shRNA
row,Sequence,sensor-assay potency score (higher = more potent)
1,TTAGACAGAAATACTTTCCTAT,0.661
2,TTGAACATCTTCATCTTCTTCT,1.07
3,TTCTTCTTCGGGCTCTTCCGGA,-0.863
4,TTCTTTTATAACATTTCTGATT,-1.16
5,TTATTAACGATTAACAGGCTGG,-0.301
6,TTCATTTATTCTATTGTCCAGA,-0.279
7,TTATTTTTTCTCCACTTGCGAA,-1.28
8,TTTATCATCAACATTTCCCAGC,-0.195
9,TATCACTAAATATAACTCCCAC,-0.516
10,TATTCTTTTATAACATTTCTGA,0.0597
11,TTTATTTTAGCAAATACCCTGA,-0.0638

# From the OligoGym collection
